Tests used:
Experiment in all cases: SPOT peptide array binding signal intensity (averaged, normalized) (arbitrary units (background-subtracted, floor 0; scale differs between SH3 domains)); higher = stronger binding of the SH3 domain to the peptide
AgAbp1 = biological target: AgAbp1
Summary of the method: (§1)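 Peptides were synthetic 15-mers on cellulose membranes, with every cysteine replaced by serine. They were incubated overnight at 4°C with GST-SH3 domains from four yeast species at 10 μg/ml in TBS-based blocking buffer. Binding signal, the replicate-averaged normalized and background-subtracted spot intensity, is in arbitrary units that differ between domains.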

AgBbc1 = biological target: AgBbc1
Summary of the method: as §1

AgBem1-D1 = biological target: AgBem1-D1
Summary of the method: as §1

AgBzz1-D1 = biological target: AgBzz1-D1
Summary of the method: as §1

AgBzz1-D2 = biological target: AgBzz1-D2
Summary of the method: as §1

AgCyk3 = biological target: AgCyk3
Summary of the method: as §1

AgFus1 = biological target: AgFus1
Summary of the method: as §1

AgHof1 = biological target: AgHof1
Summary of the method: as §1

AgHse1 = biological target: AgHse1
Summary of the method: as §1

AgLsb1 = biological target: AgLsb1
Summary of the method: as §1

AgLsb4 = biological target: AgLsb4
Summary of the method: as §1

AgMyo5 = biological target: AgMyo5
Summary of the method: as §1

AgNbp2 = biological target: AgNbp2
Summary of the method: as §1

AgRvs167 = biological target: AgRvs167
Summary of the method: as §1

AgSho1 = biological target: AgSho1
Summary of the method: as §1

AgSla1-D1-D2 = biological target: AgSla1-D1-D2
Summary of the method: as §1

AgSla1-D3 = biological target: AgSla1-D3
Summary of the method: as §1

CaAbp1-D1 = biological target: CaAbp1-D1
Summary of the method: as §1

CaAbp1-D2 = biological target: CaAbp1-D2
Summary of the method: as §1

CaBbc1 = biological target: CaBbc1
Summary of the method: as §1

CaBem1-D1 = biological target: CaBem1-D1
Summary of the method: as §1

CaBzz1-D1 = biological target: CaBzz1-D1
Summary of the method: as §1

CaBzz1-D2 = biological target: CaBzz1-D2
Summary of the method: as §1

CaCyk3 = biological target: CaCyk3
Summary of the method: as §1

CaFus1 = biological target: CaFus1
Summary of the method: as §1

CaHof1 = biological target: CaHof1
Summary of the method: as §1

CaHse1 = biological target: CaHse1
Summary of the method: as §1

CaLsb1 = biological target: CaLsb1
Summary of the method: as §1

CaLsb4 = biological target: CaLsb4
Summary of the method: as §1

CaMyo5 = biological target: CaMyo5
Summary of the method: as §1

CaNbp2 = biological target: CaNbp2
Summary of the method: as §1

CaRvs167 = biological target: CaRvs167
Summary of the method: as §1

CaRvs167-3 = biological target: CaRvs167-3
Summary of the method: as §1

CaSho1 = biological target: CaSho1
Summary of the method: as §1

CaSla1-D1-D2 = biological target: CaSla1-D1-D2
Summary of the method: as §1

CaSla1-D3 = biological target: CaSla1-D3
Summary of the method: as §1

ScAbp1 = biological target: ScAbp1
Summary of the method: as §1

ScBbc1 = biological target: ScBbc1
Summary of the method: as §1

ScBem1-D1 = biological target: ScBem1-D1
Summary of the method: as §1

ScBzz1-D1 = biological target: ScBzz1-D1
Summary of the method: as §1

ScBzz1-D2 = biological target: ScBzz1-D2
Summary of the method: as §1

ScCyk3 = biological target: ScCyk3
Summary of the method: as §1

ScFus1 = biological target: ScFus1
Summary of the method: as §1

ScHof1 = biological target: ScHof1
Summary of the method: as §1

ScHse1 = biological target: ScHse1
Summary of the method: as §1

ScLsb1 = biological target: ScLsb1
Summary of the method: as §1

ScLsb2 = biological target: ScLsb2
Summary of the method: as §1

ScLsb3 = biological target: ScLsb3
Summary of the method: as §1

ScLsb4 = biological target: ScLsb4
Summary of the method: as §1

ScMyo3 = biological target: ScMyo3
Summary of the method: as §1

ScMyo5 = biological target: ScMyo5
Summary of the method: as §1

ScNbp2 = biological target: ScNbp2
Summary of the method: as §1

ScPex13 = biological target: ScPex13
Summary of the method: as §1

ScRvs167 = biological target: ScRvs167
Summary of the method: as §1

ScSho1 = biological target: ScSho1
Summary of the method: as §1

ScSla1-D1-D2 = biological target: ScSla1-D1-D2
Summary of the method: as §1

ScSla1-D3 = biological target: ScSla1-D3
Summary of the method: as §1

SpAbp1-D1 = biological target: SpAbp1-D1
Summary of the method: as §1

SpBbc1 = biological target: SpBbc1
Summary of the method: as §1

SpBzz1-D1 = biological target: SpBzz1-D1
Summary of the method: as §1

SpBzz1-D2 = biological target: SpBzz1-D2
Summary of the method: as §1

SpCyk3 = biological target: SpCyk3
Summary of the method: as §1

SpHof1 = biological target: SpHof1
Summary of the method: as §1

SpHof1-2 = biological target: SpHof1-2
Summary of the method: as §1

SpHof1-3 = biological target: SpHof1-3
Summary of the method: as §1

SpHse1 = biological target: SpHse1
Summary of the method: as §1

SpLsb1 = biological target: SpLsb1
Summary of the method: as §1

SpLsb4 = biological target: SpLsb4
Summary of the method: as §1

SpMyo1 = biological target: SpMyo1
Summary of the method: as §1

SpNbp2 = biological target: SpNbp2
Summary of the method: as §1

SpPex13 = biological target: SpPex13
Summary of the method: as §1

SpRvs167 = biological target: SpRvs167
Summary of the method: as §1

SpSla1-D1-D2 = biological target: SpSla1-D1-D2
Summary of the method: as §1

SpSla1-D3 = biological target: SpSla1-D3
Summary of the method: as §1

For LYEAMPPTLPHRDWK, the “SPOT peptide array binding signal intensity” value (AgAbp1) was 1, the “SPOT peptide array binding signal intensity” value (AgBbc1) was 2.5 and the “SPOT peptide array binding signal intensity” value (AgBem1-D1) was 13.5. The “SPOT peptide array binding signal intensity” value (AgBzz1-D1) was at most 0, the “SPOT peptide array binding signal intensity” value (AgBzz1-D2) was at most 0 and the “SPOT peptide array binding signal intensity” value (AgCyk3) was 2. The “SPOT peptide array binding signal intensity” value (AgFus1) was 33, the “SPOT peptide array binding signal intensity” value (AgHof1) was 0.5 and the “SPOT peptide array binding signal intensity” value (AgHse1) was 50. The “SPOT peptide array binding signal intensity” value (AgLsb1) was 30.5, the “SPOT peptide array binding signal intensity” value (AgLsb4) was 518 and the “SPOT peptide array binding signal intensity” value (AgMyo5) was 0.5. For the same binder, the “SPOT peptide array binding signal intensity” value (AgNbp2) was 154, the “SPOT peptide array binding signal intensity” value (AgRvs167) was 30.2 and the “SPOT peptide array binding signal intensity” value (AgSho1) was 26.5. For the same binder, the “SPOT peptide array binding signal intensity” value (AgSla1-D1-D2) was at most 0, the “SPOT peptide array binding signal intensity” value (AgSla1-D3) was at most 0 and the “SPOT peptide array binding signal intensity” value (CaAbp1-D1) was 8. For the same binder, the “SPOT peptide array binding signal intensity” value (CaAbp1-D2) was 1.5, the “SPOT peptide array binding signal intensity” value (CaBbc1) was 16.5 and the “SPOT peptide array binding signal intensity” value (CaBem1-D1) was 16. For the same binder, the “SPOT peptide array binding signal intensity” value (CaBzz1-D1) was 50.5, the “SPOT peptide array binding signal intensity” value (CaBzz1-D2) was 27.2 and the “SPOT peptide array binding signal intensity” value (CaCyk3) was at most 0. For the same binder, the “SPOT peptide array binding signal intensity” value (CaFus1) was 327, the “SPOT peptide array binding signal intensity” value (CaHof1) was 0.5 and the “SPOT peptide array binding signal intensity” value (CaHse1) was 150. The “SPOT peptide array binding signal intensity” value (CaLsb1) was 0.5, the “SPOT peptide array binding signal intensity” value (CaLsb4) was 806 and the “SPOT peptide array binding signal intensity” value (CaMyo5) was 12. The “SPOT peptide array binding signal intensity” value (CaNbp2) was 141, the “SPOT peptide array binding signal intensity” value (CaRvs167) was 195 and the “SPOT peptide array binding signal intensity” value (CaRvs167-3) was 6. The “SPOT peptide array binding signal intensity” value (CaSho1) was 130, the “SPOT peptide array binding signal intensity” value (CaSla1-D1-D2) was 25.5 and the “SPOT peptide array binding signal intensity” value (CaSla1-D3) was 60.5. For the same binder, the “SPOT peptide array binding signal intensity” value (ScAbp1) was at most 0, the “SPOT peptide array binding signal intensity” value (ScBbc1) was at most 0 and the “SPOT peptide array binding signal intensity” value (ScBem1-D1) was at most 0. For the same binder, the “SPOT peptide array binding signal intensity” value (ScBzz1-D1) was at most 0, the “SPOT peptide array binding signal intensity” value (ScBzz1-D2) was 21 and the “SPOT peptide array binding signal intensity” value (ScCyk3) was 3. The “SPOT peptide array binding signal intensity” value (ScFus1) was 95.5, the “SPOT peptide array binding signal intensity” value (ScHof1) was 4.5 and the “SPOT peptide array binding signal intensity” value (ScHse1) was 15. For the same binder, the “SPOT peptide array binding signal intensity” value (ScLsb1) was 13, the “SPOT peptide array binding signal intensity” value (ScLsb2) was 2 and the “SPOT peptide array binding signal intensity” value (ScLsb3) was 736. For the same binder, the “SPOT peptide array binding signal intensity” value (ScLsb4) was 636, the “SPOT peptide array binding signal intensity” value (ScMyo3) was 19.5 and the “SPOT peptide array binding signal intensity” value (ScMyo5) was 0.5. For the same binder, the “SPOT peptide array binding signal intensity” value (ScNbp2) was 252, the “SPOT peptide array binding signal intensity” value (ScPex13) was 807 and the “SPOT peptide array binding signal intensity” value (ScRvs167) was 374. For the same binder, the “SPOT peptide array binding signal intensity” value (ScSho1) was 257, the “SPOT peptide array binding signal intensity” value (ScSla1-D1-D2) was 46 and the “SPOT peptide array binding signal intensity” value (ScSla1-D3) was 85.5. The “SPOT peptide array binding signal intensity” value (SpAbp1-D1) was at most 0, the “SPOT peptide array binding signal intensity” value (SpBbc1) was 2 and the “SPOT peptide array binding signal intensity” value (SpBzz1-D1) was 67. For the same binder, the “SPOT peptide array binding signal intensity” value (SpBzz1-D2) was 0.5, the “SPOT peptide array binding signal intensity” value (SpCyk3) was 3 and the “SPOT peptide array binding signal intensity” value (SpHof1) was 2. The “SPOT peptide array binding signal intensity” value (SpHof1-2) was 2, the “SPOT peptide array binding signal intensity” value (SpHof1-3) was 0.5 and the “SPOT peptide array binding signal intensity” value (SpHse1) was 78.5. For the same binder, the “SPOT peptide array binding signal intensity” value (SpLsb1) was 2.25, the “SPOT peptide array binding signal intensity” value (SpLsb4) was 1290 and the “SPOT peptide array binding signal intensity” value (SpMyo1) was 32.5. The “SPOT peptide array binding signal intensity” value (SpNbp2) was 22.5, the “SPOT peptide array binding signal intensity” value (SpPex13) was 38.5 and the “SPOT peptide array binding signal intensity” value (SpRvs167) was 282. The “SPOT peptide array binding signal intensity” value (SpSla1-D1-D2) was 1 and the “SPOT peptide array binding signal intensity” value (SpSla1-D3) was 21.
